High-throughput results: PubChem, National Center for Advancing Translational Sciences (NCATS)
Hits are enriched below; roughly 12% of the tested compounds scored in any of these assays.
HP1b chromo inh = HTS for Inhibitors of HP1-beta Chromodomain Interactions with Methylated Histone Tails. Chromobox protein homolog 1 (Homo sapiens), P83916. AID 540317, 2011. AlphaScreen HP1-beta / biotin-H3K9me3 peptide binding. Potency, µM (doses to about 114 µM), for the others: at the top dose activity change, negative = inhibition, usual class: inhibitors. 390,000 compounds, 0.56% hits; further: nearly all actives have a fitted effect of over 70% in size
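Compound inhibition of the preformed complex between 50 nM HP1-beta and 50 nM biotinylated H3K9me3 peptide was read by AlphaScreen. Buffer was PBS pH 7.4 with 0.01% Tween-20. Incubations ran 30 min at room temperature, with 10 ug/mL donor/acceptor beads.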
JMJD2A Tudor inh = qHTS Assay for Inhibitors of JMJD2A-Tudor Domain | Potency, µM (highest dose often 114 µM), without a hit: at the highest dose activity change, negative = inhibition, hits mostly inhibitors | AID 504339, 2011 | Lysine-specific demethylase 4A (Homo sapiens), O75164 | 390,000 compounds, 4.4% hits | AlphaScreen JMJD2A-Tudor / H3K4me3 peptide binding; further: on the % scale 0 is the no-effect control and ±100 the full control effect; nearly all actives have a fitted effect of over 50% in size
Target sequence (O75164 whole entry, looked up, the tested form may be a part): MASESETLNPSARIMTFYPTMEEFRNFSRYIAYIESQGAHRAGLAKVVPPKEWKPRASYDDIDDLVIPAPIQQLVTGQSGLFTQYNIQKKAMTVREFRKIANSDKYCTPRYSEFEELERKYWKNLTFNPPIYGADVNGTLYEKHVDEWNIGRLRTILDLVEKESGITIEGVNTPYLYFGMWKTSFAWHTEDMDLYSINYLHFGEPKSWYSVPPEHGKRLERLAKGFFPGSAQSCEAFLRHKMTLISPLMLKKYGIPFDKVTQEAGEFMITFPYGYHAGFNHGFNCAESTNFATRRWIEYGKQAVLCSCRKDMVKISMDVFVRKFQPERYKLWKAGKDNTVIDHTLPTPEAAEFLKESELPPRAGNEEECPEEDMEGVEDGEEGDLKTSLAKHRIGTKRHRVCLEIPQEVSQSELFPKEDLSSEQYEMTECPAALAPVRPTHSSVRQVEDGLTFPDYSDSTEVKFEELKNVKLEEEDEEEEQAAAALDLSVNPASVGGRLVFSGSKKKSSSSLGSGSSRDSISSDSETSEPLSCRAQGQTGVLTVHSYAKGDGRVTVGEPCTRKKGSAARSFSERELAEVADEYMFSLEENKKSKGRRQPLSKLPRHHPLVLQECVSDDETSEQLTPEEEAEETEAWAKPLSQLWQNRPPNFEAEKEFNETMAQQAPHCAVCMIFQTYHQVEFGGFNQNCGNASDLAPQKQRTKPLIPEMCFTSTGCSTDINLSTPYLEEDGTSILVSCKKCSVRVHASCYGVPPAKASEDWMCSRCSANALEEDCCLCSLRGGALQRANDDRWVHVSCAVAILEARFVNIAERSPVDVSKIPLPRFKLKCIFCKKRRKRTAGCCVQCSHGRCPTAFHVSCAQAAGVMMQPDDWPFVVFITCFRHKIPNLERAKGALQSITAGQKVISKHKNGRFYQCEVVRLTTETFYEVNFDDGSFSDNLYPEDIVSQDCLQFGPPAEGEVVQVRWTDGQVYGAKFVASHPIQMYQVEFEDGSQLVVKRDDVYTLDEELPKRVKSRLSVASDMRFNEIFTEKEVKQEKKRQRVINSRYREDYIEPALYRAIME
BAZ2B inh = qHTS Assay for Inhibitors of BAZ2B | Bromodomain adjacent to zinc finger domain protein 2B (Homo sapiens), Q9UIF8 | AlphaScreen BAZ2B-H3K14Ac peptide displacement | Potency, µM (doses to about 114 µM), for inactives: top-dose activity change, negative = inhibition, most hits filed as inhibitors | 360,000 compounds, 4.4% hits; further: on the % scale 0 is the no-effect control and ±100 the full control effect; nearly all actives have a fitted effect of over 60% in size
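In this displacement format the biotinylated H3(5-23) peptide acetylated at Lys14 serves as ligand at 50 nM, with BAZ2B at 50 nM in PBS pH 7.4 containing 0.01% Tween-20. Donor and acceptor beads are 10 ug/mL final.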
Sfp inh = qHTS Assay for Inhibitors of Bacillus subtilis Sfp phosphopantetheinyl transferase (PPTase) | 310,000 compounds, 3.5% hits | Biochemical Sfp PPTase activity, qHTS | Potency, µM, for the others: largest response in the series, negative = inhibition, actives largely listed as inhibitors;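 further: the enzyme is Sfp with the accession as filed and its product quenches rhodamine fluorescence; 0% = enzyme reaction without inhibitor and -100% = no enzyme wells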
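After 15 min at room temperature with compound, 15 nM Sfp received 5 uM rhodamine-CoA plus 12.5 uM BHQ-2-ybbR (50 mM Hepes pH 7.6, 10 mM MgCl2). Rate came from the fluorescence difference over 30 min, ex 525/em 598 nm.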
L3MBTL1 inh = qHTS Assay for the Inhibitors of L3MBTL1; 230,000 compounds, 0.66% hits; Potency, µM (series often up to 57.1 µM), for inactives: at the highest dose activity, negative = inhibition, actives largely listed as inhibitors; AlphaScreen L3MBTL1–H3K9me1 peptide binding; Lethal(3)malignant brain tumor-like protein 1 (Homo sapiens), Q9Y468; further: on the % scale 0 is the no-effect control and ±100 the full control effect; nearly all actives have a fitted effect of over 60% in size
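AlphaScreen proximity signal between nickel-chelate acceptor and streptavidin donor beads (final 10 ug/mL) reports binding of 50 nM L3MBTL1 to 75 nM biotin-H3 K9me1 peptide; complex incubated with compounds 30 min at room temperature; cefsulodin titration as control.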
G9a inh = qHTS Assay for Inhibitors of Histone Lysine Methyltransferase G9a; G9a H3K9 monomethylation, AlphaScreen, 2 h; Histone-lysine N-methyltransferase EHMT2 (Homo sapiens), Q96KQ7; Potency, µM (doses to about 102 µM), without a hit: at the highest dose activity, negative = inhibition, most hits filed as inhibitors; AID 504332, 2011; 350,000 compounds, 8.8% hits; further: on the % scale 0 is the no-effect control and ±100 the full control effect; nearly all actives have a fitted effect of over 75% in size
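AlphaScreen detection with an anti-monomethyl H3K9 antibody quantified product after a 2 h room-temperature reaction containing 500 nM biotinylated H3K9 peptide, 20 µM SAM and 20 nM enzyme, which had been preincubated 15 min with compound.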
* hit, by the source's call; ? = inconclusive; / = no result shown; [ ] = dose if it differs, or a comment. The call rests on the fitted dose curve; in most records, active means well fitted curve in the direction sought with a large enough effect; inconclusive means small, poorly fitted or top-dose-only effect, or another doubt; inactive means no such curve, though single readings can be large; an effect the other way counts as inactive or inconclusive. Potency means the concentration at half of the fitted maximal effect.

SMILES | HP1b chromo inh | JMJD2A Tudor inh | BAZ2B inh | Sfp inh | L3MBTL1 inh | G9a inh
COc1ccc(-c2noc(-c3ccc(NCc4ccco4)c([N+](=O)[O-])c3)n2)cc1 | 37% | 2% | 0% | / | / | ?
CCOC(=O)C1CCN(C(=O)CC(C)c2ccccc2)CC1 (stereo unspecified) | ? | 28µM* | -24% | 16% | / | 7%[59 µM]
Cn1c(/C=C/c2ccc(Cl)cc2)nc2ccccc2c1=O | -10% | ? | -1% | -7% | 25% | /
O=C(O)C(=O)/C(=C\c1cccc(Cl)c1)c1ccc2ccccc2n1 | 29% | ? | 79µM* | -22% | 10% | 22µM*
COc1ccc(CCNC(=O)COC(=O)c2cc(S(=O)(=O)N3CCCC3)ccc2O)cc1 | 20% | -17% | 12% | / | -3% | -19%[59 µM]
COC(=O)Cc1c(C)c2ccc(OC3CCCCC3=O)c(C)c2oc1=O (stereo unspecified) | 4% | -18% | 11% | 5% | / | -7%
O=c1c(-c2ccccc2)c(-c2ccccc2)oc2cc(O)cc(O)c12 | -18% | ? | 71µM* | -8% | / | 41%[0.501 µM]
O=C(Nc1ccccc1)N1CCC2(CC1)CCN(C(=O)c1ccncc1)CC2 | / | / | / | 16% | / | 3%[12.7 µM]
CCN(CCNC(=O)CN(C)S(=O)(=O)c1cccc2nsnc12)c1ccccc1 | -2% | ? | ? | -13% | / | 40µM*
COc1ccc(C(C(=O)NCC2CCCO2)N(Cc2cccs2)C(=O)c2snc(C(N)=O)c2N)cc1 (stereo unspecified) | 6% | -17% | 3% | 10% | / | -23%
COc1ccc(-c2cc3nc(C)c(CCC(=O)N4CCN(c5ccccc5)CC4)c(C)n3n2)c(OC)c1 | 28% | -25% | -27% | / | / | -31%[59 µM]
COCCNc1nc(C)c(C(C)=O)s1 | 45% | -15% | -29% | 16% | 8% | 40µM*
COc1ccccc1NS(=O)(=O)c1cc(NC(=S)NCCN2CCOCC2)ccc1N1CCOCC1 | ? | ? | ? | -106% | -15% | 10µM*
COc1ccc(S(=O)(=O)N2CCCCCC2)cc1C(=O)N1CCN(c2ccccc2C)CC1 | 23% | -18% | 0% | / | -5% | 5%[12.7 µM]
Oc1ccccc1CNc1cnc2ccccc2c1 | 27% | -1% | 10% | -28% | 6% | 1%[59 µM]
CCCN(C(=O)c1ccc([N+](=O)[O-])c(C)c1)c1c(N)n(Cc2ccccc2)c(=O)[nH]c1=O | 23% | -13% | -32% | / | 10% | ?
COc1cccc(N2CCN(Cc3nnc(-c4ccc5c(c4)OCO5)o3)CC2)c1 | 16% | -10% | 0% | / | / | -1%[59 µM]
CN1CCc2cc(Cl)c(O)cc2C(c2ccccc2)C1 (stereo unspecified) | / | / | / | / | / | 29%[12.7 µM]
CCOC(=O)C1CCN(Cc2ccc(F)cc2)CC1 | ? | 4µM* | -34% | -25% | -20% | ?
N#CC1=C(N)N2C(=C(C#N)C1c1ccc(Br)cc1)Nc1ccccc12 (stereo unspecified) | 1% | -29% | 4% | 10% | 14% | 10µM*
CCc1nn2c(=O)cc(COC(=O)c3cccc(NC(=O)COc4ccccc4F)c3)nc2s1 | 18% | -5% | -11% | / | / | 1%[59 µM]
CC(C)CCNC(=O)c1ccc2c(SCC(=O)O)c3c(nc2c1)CCCC3 | 12% | -18% | 0% | 0% | -15% | ?
COc1ccc(NC(=O)Cc2noc3ccc(C)cc23)cc1Cl | 29% | -10% | -18% | / | / | 2%[59 µM]
CCC(CC)N1CCN(C(=O)c2cccc(Cl)c2)CC1 | ? | 20µM* | 56µM* | -16% | 0% | 7.9µM*
O=[N+]([O-])c1cccc(S(=O)(=O)NCCc2ccccc2)c1 | 24% | -5% | -24% | 1% | -2% | 0%
SMILES | HP1b chromo inh | JMJD2A Tudor inh | BAZ2B inh | Sfp inh | L3MBTL1 inh | G9a inh
COc1coc(C(O)C[N+](=O)[O-])cc1=O (stereo unspecified) | 51% | -2% | 4% | 32µM* | 0% | ?
Cc1ccc2oc(=O)c3cc(C(=O)NCCCN4CCN(C)CC4)sc3c2c1 | 24% | -16% | -22% | 10% | / | -21%
c1ccc(Oc2cccc(OCCCn3cncn3)c2)cc1 | 46% | -6% | 11% | -12% | / | 7%[12.7 µM]
CN(CCCNC(=O)Cn1c(=O)c2cccn2c2ccccc21)Cc1ccccc1 | 21% | -22% | -19% | 2% | / | ?
COC(=O)/C=C1\OC(c2ccccc2)=CC1=O | / | / | ? | 20µM* | 1% | 4µM*
COc1ccccc1CNc1nc(C)c(C(=O)N(C)C)s1 | ? | -6% | -22% | 45µM* | / | 14µM*
O=C1N=c2ccccc2=C1c1sc(NS(=O)(=O)Cc2ccccc2)nc1O | 6% | ? | ? | -5% | / | -18%[59 µM]
CS(=O)(=O)C1=NSC2=NC(=O)/C(=C\c3cccn3-c3ccccc3Cl)C(=N)N21 | 25% | ? | 50µM* | -5% | -4% | 50µM*
CN(C)C(=N)c1n[nH]nc1SCc1ccccc1 | 11% | -17% | 79µM* | 18% | 0% | -44%[59 µM]
COc1ccc(N2CC(NC(=O)c3ccc4c(c3)OCO4)CC2=O)cc1OC (stereo unspecified) | -1% | -11% | -1% | / | / | 0%[59 µM]
C(=Nc1ccccc1)c1ccc[nH]1 | 12% | -16% | / | / | / | /
CCc1ccc(C2=NNC(=Nc3c(C)n(C)n(-c4ccccc4)c3=O)SC2)cc1 | -15% | -25% | -33% | -21% | / | 25µM*
O=C(Nc1c2c(nn1-c1ccccc1)CS(=O)C2)c1ccc2c(c1)OCO2 (stereo unspecified) | 12% | -13% | -12% | 7% | / | /
COc1ccc(CN2CCC(C(=O)Nc3ccc(Oc4cccnc4)cc3)CC2)cc1 | 4% | -16% | -28% | 9% | / | 35µM*
CC(=O)c1ccc(N2CCN(S(=O)(=O)c3ccc4c(c3)CC(C)N4C(=O)C3CCC3)CC2)cc1 (stereo unspecified) | 22% | 3% | 1% | / | / | 0%[59 µM]
